Several values for one entry are separate records, joined by “and”; a condition that tells them apart may be missing. Equal values may be shown once. About 6,000 (1.7%) of roughly 350,000 compounds were called active. About 5% were inconclusive and are not listed. Cut-off read from the data, not from the text of the source: active = CPE inhibition above about 20% (passing the limit was not always enough); inconclusive = no clear call, values can overlap the other calls; tested in BHK-21 cells. The entries come from a sample that favours actives as a whole.

The nature of the experiment: protection of cells from dengue 2 killing – plate reader, single concentration, primary screen (AID 651640).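 Note: 0% = median of neutral control wells and 100% = median of positive control wells.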 As to conditions: DENV2-infected cells, cytopathic effect rescue, at 9.99 µM, hits give high values. On the technique in general: Protection from cytopathic effect is a common read-out in antiviral testing.
Consider `Cc1cc(C(=O)O)ccc1[N+](=O)[O-]`, for which the CPE inhibition was -17.9% (inactive).
Regarding `CO[C@@H]1CN(C)C(=O)c2ccc(NS(=O)(=O)c3cn(C)cn3)cc2OC[C@H](C)N(CCC(F)(F)F)C[C@@H]1C`, the CPE inhibition was -5.08% (inactive).
Under `COc1ccc(C#Cc2ccc3c(c2)[C@]2(C(=O)N3)[C@H](C(=O)N3CCCCCCC3)[C@H]3C(=O)O[C@H](c4ccccc4)[C@H](c4ccccc4)N3[C@@H]2c2ccc(O)cc2)cc1` stands 16.4% (inactive); under `N#C[C@@H]1[C@@H](c2ccc(C#Cc3cccc(F)c3)cc2)[C@@H](CO)N1C(=O)C1CCC1`, -2.98% (inactive); under `CC(C)NC(=O)N(C)C[C@H]1Oc2cc(-c3cncnc3)ccc2S(=O)(=O)N([C@@H](C)CO)C[C@H]1C`, 12.5% (inactive).
With `COc1ccc(S(=O)(=O)Nc2ccc3c(c2)CC(=O)N([C@@H](C)CO)C[C@@H](C)[C@@H](CN(C)C(=O)Nc2c(C)noc2C)O3)cc1`, the CPE inhibition is 29.8% (active).
In the case of `CCN(CC)S(=O)(=O)c1ccc(Cl)c(NC(=O)c2ccncc2)c1`, the CPE inhibition was 2.11% (inactive).
With `COc1ccc(S(=O)(=O)N(C)C[C@H]2OCCCC[C@@H](C)Oc3ccc(NC(=O)NC(C)C)cc3C(=O)N([C@H](C)CO)C[C@H]2C)cc1` the figure was -2.15% (inactive).
For the compound `CNC[C@H]1Oc2cc(C#Cc3ccccc3)ccc2S(=O)(=O)N([C@@H](C)CO)C[C@@H]1C`, the CPE inhibition was 10.6% (inactive).
With `COC(=O)[C@]1(Cc2ccccc2)NC=C(C(=O)c2ccccc2)[C@@H]1c1cccc(OC)c1` the figure was -11.9% (inactive).
Under `O=C(CCC(=O)c1ccccc1)NCc1cccc(C(F)(F)F)c1` stands -5.25% (inactive); under `CC(C)NC(=O)N1C[C@H]2[C@@H](c3ccccc31)[C@H](CO)N2C(=O)c1ccccc1F`, -10% (inactive).
On to `C[C@@H]1CN([C@@H](C)CO)C(=O)c2cccc(NC(=O)Nc3ccc4c(c3)OCO4)c2O[C@@H]1CN(C)C(=O)Nc1ccc(F)cc1`, for which the CPE inhibition is 16.1% (inactive).
As for `COC(=O)C[C@@H]1C[C@H]2c3cc(NC(=O)CN(C)C)ccc3O[C@H]2[C@H](CO)O1`, the CPE inhibition is 1.76% (inactive).
In the case of `CCCNC(=O)c1cc2c(c(-c3cccc(-c4ccc(C#N)cc4)c3)n1)[C@@H](CCO)N(C(=O)CC)C2`, the CPE inhibition is 4.99% (inactive).
Consider `CCCNC(=O)C[C@@H]1CC[C@H]2[C@@H](COC[C@H](O)CN2C(=O)Nc2ccc(Cl)c(Cl)c2)O1`, for which the CPE inhibition is 2.89% (inactive).
As to `C/C=C/c1cnc2c(c1)C(=O)N([C@H](C)CO)C[C@H](C)[C@H](CN(C)C(=O)c1cccc(F)c1)O2`, the CPE inhibition was -1% (inactive).
With `CC(C)NC(=O)NCC[C@H]1CC[C@@H](NS(=O)(=O)c2ccc(Oc3ccccc3)cc2)[C@@H](CO)O1`, the CPE inhibition was -1.61% (inactive).
Regarding `O=C(O)C1CCCCC1C(=O)N1CCN(S(=O)(=O)c2ccc(F)cc2)CC1` (centres undefined), the CPE inhibition is 70.6% (active).
As to `CO[C@H]1CN(C)C(=O)c2cc(NC(=O)c3ccccc3)ccc2OC[C@H](C)NC[C@H]1C`, the CPE inhibition was -12.8% (inactive).
With `O=S(=O)(c1ccc(F)cc1)N1CCCCN2[C@H](C1)[C@H](c1ccc(C3=CCCCC3)cc1)[C@@H]2CO` the figure was -4.44% (inactive); with `COc1cccc(NC(=O)CN(C)C(=O)/C=C/c2cn(-c3ccccc3)nc2-c2cccs2)c1`, -12.9% (inactive).
Consider `Cc1c(C)n2c(SCC(=O)N3CCCC3)nnc2[nH]c1=O`, for which the CPE inhibition was 13.9% (inactive).
Take `COc1ccc(S(=O)(=O)N(C)C[C@H]2OCCCC[C@H](C)Oc3ccc(NS(=O)(=O)c4c(C)noc4C)cc3C(=O)N([C@@H](C)CO)C[C@@H]2C)cc1`: the CPE inhibition is -3.17% (inactive).
Under `N[C@@H]1CC[C@H](CCn2cc(C3CC3)nn2)O[C@@H]1CO` stands -2.16% (inactive); under `Cc1noc(C)c1NC(=O)Nc1ccc2c(c1)C(=O)N([C@H](C)CO)C[C@@H](C)[C@@H](CN(C)Cc1ccccc1)O2`, 33.6% (active).
As for `C[C@H]1CN([C@@H](C)CO)C(=O)c2cc(/C=C/c3ccccc3)cnc2O[C@H]1CN(C)Cc1cccc(C(=O)O)c1`, the CPE inhibition was -8.76% (inactive).
Take `O=C(Cc1cccnc1)N1CC(=O)N2[C@@H](CO)[C@@H](c3ccc(C#CC4CCCCC4)cc3)[C@@H]2C1`: the CPE inhibition was 6.08% (inactive).
As for `O=c1[nH]c(-c2ccccc2)cn1C1CCN(Cc2ccc(-c3nc4ccc(F)cc4nc3-c3ccccc3)cc2)CC1`, the CPE inhibition is 33.2% (active).
Under `Cc1noc(C)c1NC(=O)N(C)C[C@@H]1Oc2cc(C#CCC(C)C)ccc2S(=O)(=O)N([C@H](C)CO)C[C@@H]1C` stands 16.2% (inactive).
As to `COc1ccc2c3c([nH]c2c1)[C@H](CO)N(Cc1nccs1)CC31CCN(C(=O)C2CCC2)CC1`, the CPE inhibition is -3.4% (inactive).
On to `CCS(=O)(=O)N1CC2(CN(Cc3cc(F)ccc3F)[C@@H](CO)c3c2c2ccc(OC)cc2n3C)C1`, for which the CPE inhibition is -8.85% (inactive).
As to `C/C=C/c1ccc(C2[C@H]3CNC[C@@H]2N3C(=O)Nc2ccc(F)cc2)cc1` (some centres undefined), the CPE inhibition is 0.029% (inactive) and 10.5% (inactive).
As to `O=C(N[C@H](Cc1ccccc1)C(=O)N1CCCN(Cc2cccs2)CC1)[C@H]1O[C@@H](n2ccc(=O)[nH]c2=O)[C@H](O)[C@@H]1O`, the CPE inhibition was -10.6% (inactive).
For the compound `C[C@@H]1CCCCO[C@@H](CN(C)S(=O)(=O)c2cccs2)[C@@H](C)CN([C@H](C)CO)C(=O)c2cc(NC(=O)Nc3ccc4c(c3)OCO4)ccc2O1`, the CPE inhibition is -1.49% (inactive).
With `C[C@@H]1CN([C@H](C)CO)C(=O)c2cc(NC(=O)Nc3cccc4ccccc34)ccc2O[C@@H](C)CCCCO[C@H]1CN(C)S(=O)(=O)c1cccs1` the figure was -15.6% (inactive); with `COc1ccc(S(=O)(=O)Nc2ccc3c(c2)C(=O)N([C@@H](C)CO)C[C@H](C)[C@H](CN(C)S(=O)(=O)c2c(C)noc2C)OCCCC[C@@H](C)O3)cc1`, 36% (active).
Regarding `CCCCCCn1c(=O)n2n(c1=O)C[C@]1(OC(=O)NCc3ccc(OC)c(OC)c3)CN(S(=O)(=O)c3ccc(C)cc3)C[C@]1(O)C2`, the CPE inhibition was 33.2% (active).
Under `C[C@@H]1CN([C@@H](C)CO)C(=O)Cc2cc(NS(C)(=O)=O)ccc2O[C@H]1CN(C)C(=O)Nc1ccccc1` stands 16.2% (inactive); under `O=C(NC1Cc2ccccc2C1)[C@H]1[C@H](CO)[C@H]2Cn3c(ccc(C4=CCCCC4)c3=O)[C@H]2N1CC1CC1`, 39.5% (active).
With `C[C@H](CO)N1C[C@H](C)[C@@H](CN(C)Cc2ccc(C(F)(F)F)cc2)Oc2c(NC(=O)NC3CCCCC3)cccc2C1=O`, the CPE inhibition is 37.7% (active).
As to `CNS(=O)(=O)c1cccc(C(=O)OCC(=O)N2c3ccccc3NC(=O)C2(C)C)c1`, the CPE inhibition is 28.3% (active).
Regarding `O=C(N[C@@H]1C=C[C@@H](CC(=O)N2CCOCC2)O[C@H]1CO)c1ccccn1`, the CPE inhibition was -8.41% (inactive).
Consider `C[C@H](CO)N1C[C@H](C)[C@@H](CN(C)C(=O)Nc2ccc3c(c2)OCO3)OCCCC[C@H](C)Oc2ccc(NC(=O)Nc3ccc4c(c3)OCO4)cc2C1=O`, for which the CPE inhibition is 0.76% (inactive).

Source of the values: PubChem BioAssay AID651640 (Broad Institute, 2012).
